Results taken from PubChem BioAssay.
“And” between values parts separate entries of the source, which are not always exact repeats. Equal entries are not always repeated. For some assays here: Measured potencies and affinities stand elsewhere. Where a structure was tested more than once in an assay, its records may differ in their call. The source made the active and inactive calls. Unless noted, the rule behind the calls is not given here.

How the values were obtained:
[1] = antimalarial activity against Dd2 strain (AID 2302;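 active = growth inhibition above 50% at the single 2 µM test dose, taken to imply half-maximal potency below 2 µM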;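 note: 0% = DMSO untreated growth and 100% = chloroquine plus artemisinin killed control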); conditions: P. falciparum Dd2 in RBCs, LDH growth readout, 72 h; at 2 µM; stronger effect = higher value
[2] = HepG2 cytotoxicity, primary screen, cytotoxicity control for P. falciparum antimalarial project, cell-based, ATP luminescence (AID 2303;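 active = inhibition above 50%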;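 note: 0% = DMSO wells and 100% = digitonin-killed cells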); conditions: HepG2 viability, 24-48 h, at 10 µM, stronger effect = higher value
[3] = biological target: L-lactate dehydrogenase (Plasmodium falciparum (isolate CDC / Honduras)) (UniProt Q27743); test: PfLDH activity inhibition – cell lysate, 3D7 strain, counter-screen for P. falciparum growth inhibition project (AID 2304);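 note: 0% = vehicle and 100% = reference inhibitor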; conditions: P. falciparum 3D7 crude extract, LDH APAD/NBT absorbance; at 2 µM; stronger effect = higher value
[4] = inhibition of 3D7 malaria parasite growth – strain 3D7 (AID 2306);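 note: 0% = DMSO wells and 100% = chloroquine plus artemisinin control wells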; conditions: P. falciparum 3D7 erythrocytic growth, LDH absorbance, 72 h; at 2 µM; stronger effect = higher value
[5] = biological target: Calcium-dependent protein kinase 1 (Plasmodium falciparum (isolate 3D7)) (UniProt P62344); test: PfCDPK1 kinase inhibitors, biochemical, TCAMS library (AID 1159585; cut-off not given, nearly all actives have IC50 up to about 0.98 µM;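 note: inhibitors leave more ATP so luminescence rises with inhibition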); conditions: recombinant PfCDPK1, Kinase-Glo ATP depletion luminescence
[6] = biological target: Plasmodium falciparum protein kinase 6 (PK6, PF3D7_1337100) (UniProt Q8IDW1); test: PfPK6 kinase inhibitors, biochemical, TCAMS library (AID 1159586); conditions: recombinant PfPK6, Kinase-Glo ATP depletion luminescence
[7] = biological target: Protein kinase 7 (PK7), Plasmodium falciparum 3D7 (PF3D7_0213400) (UniProt Q7YTF7); test: inhibition of Plasmodium PK7 catalytic activity – biochemical, TCAMS antimalarial set, Kinase-Glo luminescence (AID 1159587); conditions: recombinant PfPK7, Kinase-Glo ATP depletion luminescence
[8] = biological target: Calcium-dependent protein kinase 4 (Plasmodium falciparum (isolate 3D7)) (UniProt Q8IBS5); test: PfCDPK4 kinase inhibitors, biochemical, TCAMS library (AID 1159588; cut-off not given, nearly all actives have IC50 up to about 0.91 µM); conditions: recombinant PfCDPK4, Kinase-Glo ATP depletion luminescence
Calcium-dependent protein kinase 4 (Plasmodium falciparum (isolate 3D7)), sequence (Q8IBS5 whole entry, looked up): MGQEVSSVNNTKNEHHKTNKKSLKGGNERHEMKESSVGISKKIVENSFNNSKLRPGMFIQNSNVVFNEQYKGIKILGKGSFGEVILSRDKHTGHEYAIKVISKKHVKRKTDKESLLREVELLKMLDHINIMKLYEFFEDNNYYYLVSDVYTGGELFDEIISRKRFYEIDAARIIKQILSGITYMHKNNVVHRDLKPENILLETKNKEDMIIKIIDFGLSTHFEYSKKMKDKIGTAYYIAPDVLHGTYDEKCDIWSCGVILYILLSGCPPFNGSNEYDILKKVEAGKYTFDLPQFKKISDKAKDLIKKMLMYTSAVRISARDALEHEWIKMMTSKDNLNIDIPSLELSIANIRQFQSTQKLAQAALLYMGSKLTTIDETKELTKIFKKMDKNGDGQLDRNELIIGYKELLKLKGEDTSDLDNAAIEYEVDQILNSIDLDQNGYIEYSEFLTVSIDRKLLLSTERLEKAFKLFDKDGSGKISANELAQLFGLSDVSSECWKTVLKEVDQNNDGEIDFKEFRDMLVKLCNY

Calcium-dependent protein kinase 1 (Plasmodium falciparum (isolate 3D7)), sequence (P62344 whole entry, looked up): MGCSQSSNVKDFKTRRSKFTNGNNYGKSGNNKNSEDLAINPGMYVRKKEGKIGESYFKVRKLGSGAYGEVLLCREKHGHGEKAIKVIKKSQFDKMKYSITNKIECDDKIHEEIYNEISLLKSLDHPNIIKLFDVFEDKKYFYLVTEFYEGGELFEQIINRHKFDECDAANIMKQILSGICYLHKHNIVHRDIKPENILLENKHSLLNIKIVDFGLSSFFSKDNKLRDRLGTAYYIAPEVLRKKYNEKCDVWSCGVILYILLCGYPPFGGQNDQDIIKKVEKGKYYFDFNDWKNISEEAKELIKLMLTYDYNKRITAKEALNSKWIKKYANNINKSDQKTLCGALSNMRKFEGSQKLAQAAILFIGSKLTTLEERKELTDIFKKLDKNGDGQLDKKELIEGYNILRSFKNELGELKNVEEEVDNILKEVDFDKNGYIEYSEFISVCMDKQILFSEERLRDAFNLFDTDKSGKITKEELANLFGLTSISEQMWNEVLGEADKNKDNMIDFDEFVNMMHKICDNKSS
Protein kinase 7 (PK7), Plasmodium falciparum 3D7 (PF3D7_0213400), sequence (Q7YTF7 1-343): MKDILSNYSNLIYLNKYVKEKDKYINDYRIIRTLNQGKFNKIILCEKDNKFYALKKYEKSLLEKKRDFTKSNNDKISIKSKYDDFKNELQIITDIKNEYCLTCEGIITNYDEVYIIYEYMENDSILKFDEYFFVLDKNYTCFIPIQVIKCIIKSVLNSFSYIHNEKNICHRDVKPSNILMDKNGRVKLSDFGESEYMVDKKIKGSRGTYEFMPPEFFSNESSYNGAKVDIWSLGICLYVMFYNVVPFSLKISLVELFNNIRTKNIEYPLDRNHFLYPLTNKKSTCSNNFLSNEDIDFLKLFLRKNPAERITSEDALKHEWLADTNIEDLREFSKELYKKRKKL
L-lactate dehydrogenase (Plasmodium falciparum (isolate CDC / Honduras)), sequence (Q27743 whole entry, looked up): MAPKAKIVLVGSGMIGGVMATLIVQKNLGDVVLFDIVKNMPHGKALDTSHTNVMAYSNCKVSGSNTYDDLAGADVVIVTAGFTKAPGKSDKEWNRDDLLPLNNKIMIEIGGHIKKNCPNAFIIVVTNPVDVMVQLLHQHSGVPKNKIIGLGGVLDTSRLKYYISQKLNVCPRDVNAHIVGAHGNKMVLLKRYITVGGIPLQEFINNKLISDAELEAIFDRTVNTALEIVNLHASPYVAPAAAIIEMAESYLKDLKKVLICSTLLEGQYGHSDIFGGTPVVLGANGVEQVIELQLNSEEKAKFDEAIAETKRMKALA
Plasmodium falciparum protein kinase 6 (PK6, PF3D7_1337100), sequence (Q8IDW1 1-305): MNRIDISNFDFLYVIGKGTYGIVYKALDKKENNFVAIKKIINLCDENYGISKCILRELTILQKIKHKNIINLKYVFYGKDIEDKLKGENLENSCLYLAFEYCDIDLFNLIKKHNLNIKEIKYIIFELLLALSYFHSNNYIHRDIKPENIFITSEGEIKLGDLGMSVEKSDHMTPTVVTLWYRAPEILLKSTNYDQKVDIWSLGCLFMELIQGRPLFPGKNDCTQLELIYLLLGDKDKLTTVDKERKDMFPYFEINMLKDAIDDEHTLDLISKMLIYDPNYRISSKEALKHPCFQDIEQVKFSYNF

Row | SMILES | growth inhibition [1] | inhibition [2] | inhibition [3] | growth inhibition [4] | outcome [5] | outcome [6] | outcome [7] | outcome [8]
1 | CN(c1cc(NC(=O)c2ccc(F)cc2)ccn1)C1CCN(Cc2cccc(O)c2)CC1 | 82% (active) | 3% (inactive) | 2% (inactive) | 100% (active) | inactive | inactive | inactive | inactive
2 | CC[C@H]1CN2CC[C@H]1C[C@@H]2[C@@H](O)c1cc(Cl)nc2ccc(OC)cc12 | 82% (active) | -9% (inactive) | -2% (inactive) | 98% (active) | inactive | inactive | inactive | inactive
3 | CC(C)CNCc1ccc(-c2cccc(CN(C(=O)NC3CCCCC3)C3CCN(Cc4ccccc4)CC3)c2)cc1 | 88% (active) | 20% (inactive) | 2% (inactive) | 98% (active) | inactive | inactive | inactive | inactive
4 | COc1ccc(CCNCc2ccc3c(C)cc(N)nc3c2)cc1 | 69% (active) | 12% (inactive) | 0% (inactive) | 101% (active) | inactive | inactive | inactive | inactive
5 | Oc1ccc(Cl)cc1CN1CCC(CCOC(c2ccccc2)c2ccc(Cl)cc2)CC1 (stereo unspecified) | 100% (active) | 32% (inactive) | 2% (inactive) | 98% (active) | inactive | inactive | inactive | inactive
6 | C[C@H](Cc1ccc(OCCCCCCOc2ccccc2)cc1)NC[C@@H](O)c1cc(Br)no1 | 70% (active) | 21% (inactive) | 5% (inactive) | 94% (active) | inactive | inactive | inactive | inactive
7 | CC[C@H]1CN2CC[C@H]1C[C@H]2[C@H](O)c1cc(-c2ccc(F)cc2)nc2ccc(OC)cc12 | 98% (active) | 34% (inactive) | 5% (inactive) | 99% (active) | inactive | inactive | inactive | inactive
8 | COc1cc(C=CC(=O)N2CCC(CN3CCC(c4c[nH]c5ccccc45)CC3)CC2)ccc1O | 25% (inactive) | 11% (inactive) | -3% (inactive) | 82% (active) | inactive | inactive | inactive | inactive
9 | COCC(=O)N(Cc1ccccc1-c1ccc(CNCCc2ccccc2)cc1)C1CCN(Cc2ccccc2)CC1 | 86% (active) | 39% (inactive) | 1% (inactive) | 94% (active) | inactive | inactive | inactive | inactive
10 | Oc1cccc(C2CCCN(CCc3c[nH]c4ccccc34)C2)c1 (stereo unspecified) | 40% (inactive) | 0% (inactive) | 2% (inactive) | 93% (active) | inactive | inactive | inactive | inactive
11 | c1ccc2c(NCCCCCCCCCNc3c4ccccc4nc4ccccc34)c3ccccc3nc2c1 | 95% (active) | 99% (active) | -6% (inactive) | 100% (active) | inactive | inactive | inactive | inactive
12 | Cn1nc(C(F)(F)F)cc1-c1ccc(C(=O)NC2CCC(CN3CCC(c4c[nH]c5ccccc45)CC3)CC2)s1 (stereo unspecified) | 97% (active) | 45% (inactive) | -1% (inactive) | 101% (active) | inactive | inactive | inactive | inactive
13 | O=C(NC1CCC(CN2CCC(c3c[nH]c4ccccc34)CC2)CC1)c1cc2cccc([N+](=O)[O-])c2[nH]1 (stereo unspecified) | 101% (active) | 36% (inactive) | -1% (inactive) | 103% (active) | inactive | inactive | inactive | inactive
14 | C=C[C@H]1CN2CC[C@H]1C[C@H]2[C@H](O)c1cc(/C=C/c2ccc(F)cc2)nc2ccc(OC)cc12 | 99% (active) | 25% (inactive) | 4% (inactive) | 99% (active) | inactive | inactive | inactive | inactive
15 | Cc1[nH]c2ccccc2c1C1=CCN(CCCCC2(C)C(=O)Nc3ccccc32)CC1 (stereo unspecified) | 89% (active) | 8% (inactive) | -4% (inactive) | 94% (active) | inactive | inactive | inactive | inactive
16 | Cc1c(C)c2c(c(C)c1O)CC[C@@](C)(C(=O)NC1CCC(CN3CCC(c4c[nH]c5ccccc45)CC3)CC1)O2 (stereo partly specified) | 57% (active) | 29% (inactive) | -2% (inactive) | 92% (active) | inactive | inactive | inactive | inactive
17 | Cc1[nH]c2c(C)cc(NS(C)(=O)=O)cc2c1C1CCN(CC2CCN(C(=O)/C=C/c3ccc(Cl)c(Cl)c3)CC2)CC1 | 99% (active) | 33% (inactive) | 1% (inactive) | 100% (active) | inactive | inactive | inactive | inactive
18 | Cc1cccc2c(C3CCN(CC4CCC(NC(=O)/C=C/c5ccc(Cl)c(Cl)c5)CC4)CC3)c[nH]c12 (stereo unspecified) | 49% (inactive) | 97% (active) | -4% (inactive) | 92% (active) | inactive | inactive | inactive | inactive
19 | COC(=O)c1ccc(CC(C)NCC(O)c2ccc3ccc4ccccc4c3c2)cc1 (stereo unspecified) | 97% (active) | 21% (inactive) | -2% (inactive) | 100% (active) | inactive | inactive | inactive | inactive

Row | SMILES | growth inhibition [1] | inhibition [2] | inhibition [3] | growth inhibition [4] | outcome [5] | outcome [6] | outcome [7] | outcome [8]
20 | Cc1[nH]c2ccc(NS(C)(=O)=O)cc2c1C1CCN(CC2CCN(C(=O)/C=C/c3ccc(Cl)c(Cl)c3)CC2)CC1 | 83% (active) | 15% (inactive) | -4% (inactive) | 99% (active) | inactive | inactive | inactive | inactive
21 | O=C1Nc2cccc3c2C1(CCCCN1CC=C(c2c[nH]c4ncccc24)CC1)CCC3 (stereo unspecified) | 80% (active) | 11% (inactive) | -5% (inactive) | 92% (active) | inactive | inactive | inactive | inactive
22 | Cc1ccc(/C=C/C(=O)NC2CCC(CN3CCC(c4c[nH]c5ccccc45)CC3)CC2)cc1C (stereo unspecified) | 71% (active) and 91% (active) | 23% (inactive) and 38% (inactive) | 8% (inactive) and 4% (inactive) | 100% (active) and 101% (active) | inactive | inactive | inactive | inactive
23 | COC(=O)c1ccc(C[C@@H](C)NC[C@H](O)c2cccc(C(F)(F)F)c2)cc1 | 93% (active) and 87% (active) | 1% (inactive) and -5% (inactive) | -6% (inactive) and -2% (inactive) | 97% (active) | inactive | inactive | inactive | inactive
24 | CC(=O)N(Cc1ccc(-c2ccc(CNCCc3ccccc3)cc2)cc1)C1CCN(Cc2ccccc2)CC1 | 15% (inactive) | 45% (inactive) | -2% (inactive) | 95% (active) | inactive | inactive | inactive | inactive
25 | Cc1c(C)c2c(c(C)c1O)CC[C@](C)(C(=O)NC1CCC(CN3CCC(c4c[nH]c5ccccc45)CC3)CC1)O2 (stereo partly specified) | 98% (active) and 48% (inactive) | 24% (inactive) and 27% (inactive) | -2% (inactive) and 1% (inactive) | 96% (active) and 85% (active) | inactive | inactive | inactive | inactive
26 | CC(=O)C1(c2ccccc2)CCN(CCC2(c3ccc(Cl)c(Cl)c3)CN(C(=O)CC(C)C)CCO2)CC1 (stereo unspecified) | 94% (active) | 7% (inactive) | 0% (inactive) | 92% (active) | inactive | inactive | inactive | inactive
27 | O=C(Nc1ccc(Cl)c(Cl)c1)N1CCC(CN2CCC(c3c[nH]c4ccccc34)CC2)CC1 | 69% (active) | 46% (inactive) | -2% (inactive) | 100% (active) | inactive | inactive | inactive | inactive
28 | CN1[C@@H]2CC[C@H]1c1cc(NC(=O)c3cc(-c4ccc(Cl)cc4)cs3)ccc12 | 35% (inactive) | 62% (active) | -2% (inactive) | 90% (active) | inactive | inactive | inactive | inactive
29 | CCCCCCC(C)(C)c1cc(O)c2c(c1)OC(C)(C)c1ccncc1-2 | 99% (active) | 4% (inactive) | 1% (inactive) | 95% (active) | inactive | inactive | inactive | inactive
30 | FC(F)(F)c1ccc(NC(=S)N2CCC(CN3CCC(c4c[nH]c5ccccc45)CC3)CC2)cc1 | 45% (inactive) | 35% (inactive) | -6% (inactive) | 100% (active) | inactive | inactive | inactive | inactive
31 | COc1cc(/C=C/C(=O)NC2CCC(CN3CCC(c4c[nH]c5ccccc45)CC3)CC2)ccc1O (stereo unspecified) | 45% (inactive) and 44% (inactive) | 11% (inactive) and 19% (inactive) | -8% (inactive) and -2% (inactive) | 98% (active) and 99% (active) | inactive | inactive | inactive | inactive
32 | O=C(NCc1ccc(S(=O)(=O)N2CCC(CN3CCC(c4c[nH]c5ccccc45)CC3)CC2)s1)c1ccccc1 | 21% (inactive) | 32% (inactive) | 5% (inactive) | 92% (active) | inactive | inactive | inactive | inactive
33 | COc1coc(C(=O)NC2CCN(CC3(c4ccc(Cl)cc4)CCC3)CC2)c1OC | 96% (active) | 2% (inactive) | -3% (inactive) | 96% (active) | inactive | inactive | inactive | inactive
34 | CCCN(CCC)CCOC(=O)C(OCC)(c1ccccc1)c1ccccc1 | 0% (inactive) | -2% (inactive) | 0% (inactive) | 97% (active) | inactive | inactive | inactive | inactive
35 | COCCSc1ccc(CC(C)NCC(O)c2cccc(Cl)c2)cc1 (stereo unspecified) | 73% (active) | 2% (inactive) | -1% (inactive) | 97% (active) | inactive | inactive | inactive | inactive
36 | CCCc1c(C(=O)NC2CCC(CN3CCC(c4c[nH]c5ccccc45)CC3)CC2)cnn1-c1c(Cl)cc(Cl)cc1Cl (stereo unspecified) | 49% (inactive) | 41% (inactive) | -5% (inactive) | 100% (active) | inactive | inactive | inactive | inactive
37 | Brc1cnc(NC2=NCCN2)c(Br)c1 | -1% (inactive) | -6% (inactive) | -3% (inactive) | 99% (active) | inactive | inactive | inactive | inactive
